From PubChem
HT1080NT lethal – kills 2HG-producing HT-1080-NT fibrosarcoma cells; actives 1.6% (n = 360,000); AID 686970; Potency, µM (top dose mostly 46.1 µM), inactives show at the top dose activity, negative = less viability, most hits filed as cytotoxic; HT-1080-NT fibrosarcoma viability, CellTiter-Glo ATP luminescence, 48 h;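 also: NT is the 2HG producing partner of a matched IDH1 knockdown line; potency is read from the fitted curve at half-maximal effect; 0% = DMSO-treated cells and -100% = media-only wells without cells; nearly all actives have a fitted effect of over 55% in size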
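750 cells/well, RPMI + 5% FBS; 2 h settle, compound pin-transfer, 48 h at 37 degrees C. CellTiter-Glo 10 min RT, luminescence. Normalized to DMSO and media-only wells.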
TDP1 cell noCPT – qHTS for Inhibitors of human tyrosyl-DNA phosphodiesterase 1 (TDP1): qHTS in cells in absence of CPT; DT40 Tdp1-/- hTDP1 cells, no CPT, ATP luminescence, 48 h; Potency, µM (highest dose often 46.2 µM), without a hit: at the highest dose activity change, negative = growth inhibition, hits mostly inhibitors; actives 15% (n = 420,000); AID 686978, 2013; also: potency is read from the fitted curve at half-maximal effect; nearly all actives have a fitted effect of over 55% in size
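Chicken DT40 Tdp1-/- cells stably complemented with human TDP1 were seeded at 400 cells/well with DMSO in place of 20 nM camptothecin. After compound pinning, cells grew at least 48 hr at 37 °C; viability read by CellTiter-Glo luminescence.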
HT1080 IDH1KD tx – toxicity to HT-1080 IDH1 knockdown cells (counter line); HT-1080 IDH1 knockdown viability, ATP luminescence, 48 h; Potency, µM (highest dose often 46.1 µM), without a hit: at the top dose activity, negative = toxicity, hits mostly cytotoxic; actives 2% (n = 360,000);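 also: potency is read from the fitted curve at half-maximal effect; 0% = DMSO wells and -100% = cell-free medium wells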
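% activity derives from luminescence (CellTiter-Glo), normalised to DMSO and no-cell wells. HT-1080-IDH1KD cells, 750/well, had 48 h compound exposure at 37 °C.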
IL-1B inflam inh – inhibitors of inflammasome signaling (IL-1 beta secretion); AID 743279; activity change, % at 57.5 µM; actives 4.7% (n = 360,000); THP-1 LPS/ATP IL-1B secretion, AlphaLISA, 16 h; stronger effect = lower value; in the data active = activity change below about -50%; inconclusive = mostly about -30% to -49%
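Secreted IL-1B measured by AlphaLISA bead assay after 16 h compound exposure of THP-1 cells; compounds (final up to 57.5 uM) added 1 h before LPS (250 ng/mL) and ATP (1.25 mM) stimulation; lower signal means less secretion.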
DT40 TDP1 CPT – growth inhibition of DT40 Tdp1-/-;hTDP1 cells with camptothecin (screen for TDP1 inhibitors); actives 12% (n = 420,000); Potency, µM (series often up to 46.2 µM), for inactives: at the top dose activity change, negative = growth inhibition, most hits filed as inhibitors; chicken DT40 Tdp1-/-;hTDP1 cells + 20 nM CPT, ATP luminescence, 48 h; also: potency is read from the fitted curve at half-maximal effect; nearly all actives have a fitted effect of over 55% in size
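Chicken DT40 Tdp1-/- cells complemented with human TDP1, 400 cells/well, exposed to compounds plus 20 nM camptothecin for at least 48 h at 37 C; viability read as ATP content by CellTiter-Glo luminescence.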
12-LOX inh – inhibitors of human 12S-lipoxygenase ALOX12 | purified 12hLO, xylenol orange hydroperoxide absorbance | Potency, µM (top dose mostly 108 µM), without a hit: at the highest dose activity change, negative = inhibition, actives largely listed as inhibitors | actives 1.1% (n = 580,000); also: potency is read from the fitted curve at half-maximal effect
Target sequence (P18054 whole entry, looked up): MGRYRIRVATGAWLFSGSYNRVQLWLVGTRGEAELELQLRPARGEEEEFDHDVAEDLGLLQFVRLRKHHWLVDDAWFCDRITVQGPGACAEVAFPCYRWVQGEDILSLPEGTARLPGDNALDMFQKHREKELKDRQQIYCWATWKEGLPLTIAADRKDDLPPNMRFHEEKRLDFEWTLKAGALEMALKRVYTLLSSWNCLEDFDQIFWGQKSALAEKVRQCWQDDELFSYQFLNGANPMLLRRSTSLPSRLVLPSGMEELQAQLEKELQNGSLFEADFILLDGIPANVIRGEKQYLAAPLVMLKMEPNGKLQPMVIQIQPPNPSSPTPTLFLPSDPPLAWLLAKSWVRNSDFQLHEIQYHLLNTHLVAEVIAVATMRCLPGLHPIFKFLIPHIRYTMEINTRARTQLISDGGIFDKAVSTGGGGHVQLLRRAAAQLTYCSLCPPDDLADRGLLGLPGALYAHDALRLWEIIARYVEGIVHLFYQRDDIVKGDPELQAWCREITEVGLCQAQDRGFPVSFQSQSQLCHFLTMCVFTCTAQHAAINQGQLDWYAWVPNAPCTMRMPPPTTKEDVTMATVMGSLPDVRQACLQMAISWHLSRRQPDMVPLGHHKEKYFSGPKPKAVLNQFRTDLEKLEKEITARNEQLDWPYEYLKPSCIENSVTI
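Hydroperoxide product was detected by ferrous iron/xylenol orange as the 573 to 405 nm absorbance ratio. Arachidonic acid at 40 uM (final) was turned over for 30 min at room temperature by 150 nM human 12hLO, pH 7.0 Hepes buffer, after 15 min compound preincubation.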
Active calls of the source: *; ? = inconclusive; / = no result shown; [ ] = another dose, or the depositor's remark. Only a selection was taken, and hits are over-represented in it overall. Unless noted, calls follow the shape of the dose curve; as a rule, active = well fitted curve in the direction sought with a large enough effect; inconclusive = small, poorly fitted or top-dose-only effect, or another doubt; inactive = no such curve, though single readings can be large; an effect the other way counts as inactive or inconclusive. Unless noted, % is scaled to controls: 0 for no effect and ±100 for the full control effect.

SMILES	HT1080NT lethal	TDP1 cell noCPT	HT1080 IDH1KD tx	IL-1B inflam inh	DT40 TDP1 CPT	12-LOX inh
CSC1=NC(C(Cl)(Cl)Cl)N=C(c2ccccc2)N1 (stereo not drawn)	?	3.7µM*	21µM*	40	2.6µM*	-18%
CCn1c(C)[n+](Cc2ccccc2)c2ccc(Cl)cc21	-19%	12µM*	-2%	22	10µM*	?
Cc1cccc(C2c3[nH]c4ccccc4c3CCN2Cc2ccc(C)s2)n1 (stereo not drawn)	-17%	-28%	2%	23	-9%	1%
O=c1[nH]c(COc2ccc(Cl)cc2Br)nc2ccccc12	-4%	?	-5%	15	23µM*	-1%
CCCCN(CC)C(=O)c1cc2c(=O)n3cccc(C)c3nc2n1C	/	16µM*	/	/	?	0%
N#CC(=C(O)c1ccc(Cl)cc1Cl)c1nc2cc(Cl)ccc2c(=O)[nH]1	/	/	/	/	/	22µM*
COc1cccc(C(CNC(=O)c2ccc(Cl)c(S(=O)(=O)N3CCCC3)c2)N(C)C)c1 (stereo not drawn)	0%	21µM*	9%	-14	?	180%
COc1ccc(-c2cc(C(F)F)n3ncc(C(=O)N4CCN(C)CC4)c3n2)cc1	-2%	-28%	0%	?	-28%	-13%[57.4 µM]
CCCCNC(=O)C1CCN(Cc2ccc(OCc3ccccc3)cc2)CC1	?	?	?	-8	?	?
O=C(NCCc1noc(C2CC2)n1)Nc1ccc(C(F)(F)F)cc1	/	/	/	/	/	13%
CN(CC(=O)Nc1c(Cl)cccc1Cl)C(=O)CNC(=O)c1cccs1	/	/	/	/	/	26%
COc1cccc(NC(=O)CN(C)C(=O)/C=C/c2ccc(S(=O)(=O)N3CCCCCC3)cc2)c1	-15%	18µM*	?	-3	?	-12%
CCCS(=O)(=O)N1CCCC(C(=O)NCCc2ccccc2)C1 (stereo not drawn)	13%	5%	4%	12	33%	11%
CN(CCc1ccccc1)C(=O)c1ccc(NC(=O)Cc2cccc(NC(=O)C3CCN(S(=O)(=O)c4cccc([N+](=O)[O-])c4)CC3)c2)cc1	4%	-28%	2%	-14	-24%	?
CSc1ncnc2c1ncn2CCCN1CCN(c2ccccn2)CC1	-1%	16µM*	0%	30	?	-2%
CC1=C(C(=O)OC(C)C)C(c2ccc([N+](=O)[O-])cc2)N2C(CC(=O)N3CCOCC3)=CSC2=N1 (stereo not drawn)	/	/	/	/	/	11%
COc1ccc(C(C(=O)NC2CCCCC2)N(C(=O)c2ccco2)c2ccccc2OC)cc1 (stereo not drawn)	-27%	16µM*	?	-20	?	-11%
CN(C)C(=O)c1cccc(-c2cc(NC=O)c3ncc(-c4ccc(F)cc4)n3c2)c1	?	16µM*	?	82	?	-21%
COc1cc(C(=O)NNC(=O)c2ccc(F)cc2)ccc1OCC(=O)N1CCOCC1	-4%	-4%	-3%	30	2%	6%
COc1cccc(CC(=O)Nc2ccc3c(c2)c(=O)n(C)n3-c2ccc(C(C)(C)C)cc2)c1	?	?	-26%	-20	26µM*	-13%
COC(=O)CC(NC(=O)CNC(=O)c1ccc(N2CCCC2=O)cc1)c1ccc(Cl)cc1 (stereo not drawn)	/	/	/	/	/	26%
Cc1ccc(C23CC4CC(CC(C(N)=O)(C4)C2)C3)cc1	-1%	-3%	0%	10	15%	29%
O=C(Nc1cccc(S(=O)(=O)Nc2ccc(Cl)cc2)c1)c1cc2c(s1)CCCC2	21µM*	?	21µM*	-81*	?	?
CCN(CC(=O)Nc1ccc(S(=O)(=O)N2CCCC2)cc1)Cc1ccccc1	5%	?	-2%	-4	16µM*	-17%
Cc1ccc(C)c(CN2C(=O)CSc3ccc(C(=O)NCc4ccccc4)cc32)c1	/	16µM*	/	/	10µM*	-22%
SMILES	HT1080NT lethal	TDP1 cell noCPT	HT1080 IDH1KD tx	IL-1B inflam inh	DT40 TDP1 CPT	12-LOX inh
CCN1CCSc2ccc(C(=O)NCc3ccc(F)cc3)cc21	/	/	/	/	/	0%
O=C(Cn1cnc2ccccc2c1=O)Nc1ccc2oc(C3CC3)nc2c1	/	/	/	/	/	-23%
O=S1(=O)N=C(N/N=C/c2cccs2)c2ccccc21	-28%	?	?	-99*	-6%	49%
CC(C)(C)c1cc(C(=O)N/N=C/c2ccc(F)cc2)n(-c2ccccc2)n1	-1%	23µM*	11%	11	18µM*	23%
CC1=C/C(=C(\c2ccc(O)c(C)c2)c2ccccc2S(=O)(=O)O)C=CC1=O	2%	-5%	4%	7	1%	6.3µM*
COc1cc2c(C(=O)N3CCN(C)CC3)c(C)oc2cc1Br	7%	-13%	1%	14	0%	-8%
CC(NC(=O)Cn1ncc2c3ccccc3n(Cc3ccc(F)cc3)c2c1=O)c1ccccc1 (stereo not drawn)	/	10µM*	/	/	?	1%
N#Cc1ccc(C(=O)/C=C/c2cc3ccccc3nc2N2CCOCC2)cc1	/	/	/	/	/	11µM*
Cn1c(=O)cnc2cnc(OCc3ccccc3)nc21	/	-1%	/	/	-2%	?
O=C(C[C@@H]1C/C=C\CC[C@@H](Cc2ccc(F)cc2)C(=O)OC[C@@H]2CCCN2C1=O)N[C@H](CO)Cc1ccccc1	-1%	18µM*	-7%	-7	16µM*	?
CCOC(=O)N1CCN(C(=O)C[C@@H]2C[C@@]3(C(=O)OCC)CCC=C3N(Cc3cccc4ccccc34)C2=O)CC1	0%	16µM*	-14%	10	?	?
CCOC(=O)c1c(NC(=O)CSc2nnc(CNc3ccc(Cl)cc3)o2)sc(C)c1C	-19%	13µM*	-25%	-9	?	-23%
N#Cc1c(N)[nH]c2ccc(Sc3ccccc3)cc12	3.3µM*	0.73µM*	7.3µM*	-8	0.73µM*	?
Cn1c(SCC(=O)Nc2nc3ccccc3s2)ncc(C(=O)Nc2ccccc2)c1=O	/	1%	/	/	0%	-20%
O=C(COc1ccccc1Cl)NCCCNC(=O)c1cccnc1	26µM*	?	?	7	?	25%
CCc1ccccc1NC(=O)CN(c1cccc(C)c1C)S(C)(=O)=O	/	-2%	/	/	1%	1%
COc1ccc(C(=O)NN/C=C/C(=O)c2ccc(Br)cc2)cc1	-18%	?	-26%	69	23µM*	-25%
